29 compounds from PubChem BioAssay AID624002 (National Center for Advancing Translational Sciences (NCATS), 2012) can be followed below.

SMILES strings stand for the structures. The list shows a part of the results. Inconclusive results are not listed. Activity calls are given as the source filed them. Calls follow the shape of the dose curve; as a rule, active = well fitted inhibition curve with a large enough effect; inconclusive = small, poorly fitted or top-dose-only effect; inactive = no such curve, though single readings can be large or run the other way.
Potency is read from the fitted curve at half-maximal effect.

Isocitrate dehydrogenase [NADP] cytoplasmic (Homo sapiens), sequence (O75874 whole entry R132H, stated change not applied): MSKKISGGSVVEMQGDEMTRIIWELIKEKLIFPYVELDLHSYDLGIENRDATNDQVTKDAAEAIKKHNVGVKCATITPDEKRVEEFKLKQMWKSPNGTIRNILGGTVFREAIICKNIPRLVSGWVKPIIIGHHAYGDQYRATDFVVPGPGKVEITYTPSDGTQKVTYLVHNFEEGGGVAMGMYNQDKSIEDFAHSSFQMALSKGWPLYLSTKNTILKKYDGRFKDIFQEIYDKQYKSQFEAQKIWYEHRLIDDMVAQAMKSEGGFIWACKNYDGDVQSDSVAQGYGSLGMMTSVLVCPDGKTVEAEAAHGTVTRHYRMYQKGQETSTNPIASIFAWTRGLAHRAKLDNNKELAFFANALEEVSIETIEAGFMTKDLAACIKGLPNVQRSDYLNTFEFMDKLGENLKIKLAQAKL

The target in the assay is Isocitrate dehydrogenase [NADP] cytoplasmic (Homo sapiens) (UniProt O75874). The assay can be described thus: qHTS for Inhibitors of mutant isocitrate dehydrogenase 1 (IDH1): Confirmation of Cherrypicks. Also: nearly all actives have a fitted effect of over 50% in size. The note with it: IDH1 R132H enzyme, NADPH diaphorase/resazurin fluorescence; series mostly up to 76.6 µM; activity change, negative = inhibition: at the top concentration. From the text:
Malignant glioblastomas (WHO grade IV), including primary and secondary glioblastomas, are among the most lethal with a median survival of one year, and unfortunately they are also the most prevalent type of brain tumors. By and large the standard of care of gliomas remains the use of the oral alkylating agent temozolomide and radiotherapy following surgical tumor resection. There is an urgent unmet medical need for novel therapeutics for gliomas. IDH mutations occur in up to 70% of grade II-IV secondary glioblastomas, and IDH1 R132H is the most prevalent mutation. […] Wild-type IDH1 catalyzes the conversion of isocitrate to -ketoglutarate with the concomitant reduction of NADP+ to NADPH. In contrast, IDH1 R132H catalyzes the conversion of -ketoglutarate to 2-hydroxyglutarate (2-HG) with the concomitant oxidation of NADPH to NADP+ [5]. Recently, a second significant advancement for the field was the finding that IDH is an oncogene, and that its metabolic product 2-HG may contribute to the pathogenesis of IDH-mutated cancers. […] Although this link to cancer is tantalizing, the direct evidence of how 2-HG drives pathogenesis of gliomas and AML remains a subject of further research. The goal of this screen is to find small-molecule inhibitors of IDH1 R132H using a biochemical assay that measures substrate NADPH consumption through the use of a diaphorase/resazurin-coupled system. Inhibition of the IDH1 R132H enzymatic reaction leads to an increase in the amount of NADPH relative to a DMSO control and a concomitant increase in the fluorescence of the diaphorase/resazurin enzyme product resorufin at 590 nm. Compounds were screened as a concentration-titration series that ranged from 76 microM to 0.15 uM. NIH Molecular Libraries Probe Production Network [MLPCN] NIH Chemical Genomics Center [NCGC] MLSCN Grant: R03 DA032129 PI Name: Dr. Lenny Dang
Enzyme buffer was dispensed into black, solid 1536-well plates at 3 microL/well in 20 mM Tris buffer, pH 7.5, containing final concentrations of 10 mM MgCl2, 20 mM NaCl, 0.001% Tween20, 0.05% BSA, 2 mM beta-ME and 5.2 nM IDH1 R132H. Then, 23 nL of compounds or DMSO were delivered to each well using a pin tool. The inherent compound fluorescence was measured at this point at 590 nm on a ViewLux plate reader (Ex 525, Em 598, bodipy filter). The substrate buffer (3 uL; 20 mM Tris buffer, pH 7.5, containing final concentrations of 10 mM MgCl2, 20 mM NaCl, 0.001% Tween20, 0.05% BSA, 0.008 mM NADPH, and 1 mM a-ketoglutarate) was added to start the enzymatic reaction, and the plate was briefly spun at 270xg. After the reaction was allowed to progress for 80 minutes at room temperature, the remaining NADPH was detected with the diaphorase/resazurin-coupled system. Three microL of detection buffer (20 mM Tris buffer, pH 7.5, containing final concentrations of 10 mM MgCl2, 20 mM NaCl, 0.001% Tween20, 0.05% BSA, 0.53 uM diaphorase and 0.012 mM resazurin) was added, and after 5 minutes the fluorescence at 590 nm was measured on an Envision plate reader (Ex 544, Em 590, bodipy filter, 10 flashes). The %Activity was determined from the corrected fluorescence values. As no specific IDH1 R132H inhibitors have been identified in the literature, 1x (5.2 nM) and 0x IDH1 R132H enzyme controls (untreated) were included to normalize % Activity of identified inhibitors; 0x enzyme values corresponded to 100 % Activity (full inhibition), while 1x IDH1 R132H enzyme values were used to normalize 0 %A ctivity (no inhibition). Concentration-response curves were fitted to the signals arising from the resulting fluorescence. The concentration-response curves were then classified based on curve quality (r2), response magnitude and degree of measured activity, and compounds were subsequently categorized based on their curve class. […] Keywords: Isocitrate dehydrogenase, IDH1, IDH1 R132H, 2-HG, 2-hydroxyglutarate, AML, glioma, MLSMR, MLPCN, NIH Roadmap, qHTS, NCGC
In general terms: Quantitative high-throughput screening tests each substance at several concentrations.
As for `Cc1ccc2nc(N3C(=O)C(O)=C(C(=O)c4ccco4)C3c3cccc(O)c3)sc2c1` (centres undefined), the Potency was 28.2 µM (active).
Regarding `COc1ccc(/C=C2/SC(=O)N(CCCCCC(=O)Nc3ccccc3C(=O)O)C2=S)cc1`, the Potency was 39.8 µM (active).
Still for that read-out and setting: then `COc1cc(/C=C2/C(=O)ON=C2C)ccc1OCc1ccccc1F`, with 44.7 µM (active); and `Cc1nc(-c2ccc(Cl)cc2)sc1C(=O)CBr`, with 44.7 µM (active).
On the same count and under the same terms, then `O=C1c2cccc3cccc(c23)C(=O)N1CCCCCc1n[nH]c(=S)o1`, with 39.8 µM (active).
`CCCCC(=O)NC(c1ccc(OC)c(OC)c1)c1ccc2cccnc2c1O` (centres undefined): the “activity change, negative = inhibition” value is -18.7% (inactive).
For `Cc1cccc(N(C(=O)Cc2cccs2)C(C(=O)NC2CCCC2)c2ccsc2)c1` (centres undefined), the Potency was 3.55 µM (active).
With `COC(=O)c1ccc(-c2c(-c3ccccc3)ncc3cc(OC)c(OC)cc23)cc1`, the Potency was 12.6 µM (active).
Same read-out and setting: then `CC(C)Nc1nc(N(c2ccccc2)c2ccccc2)nc(-n2ccnc2)n1`, with 39.8 µM (active); and `CCCNc1ncnc2c1c(-c1ccccc1)cn2-c1ccc(OCC)cc1`, with 11.2 µM (active).
Still for that read-out and setting: then `COc1cc2c(-c3ccc4c(c3)OCO4)c(-c3ccsc3)oc(=O)c2cc1OC`, with 6.31 µM (active).
Take `CCOC(=O)c1oc2c(CN3CCN(CCO)CC3)c(O)c(CC)cc2c(=O)c1-c1nc2ccccc2s1`: the Potency is 22.4 µM (active).
Still for that read-out and setting: then `C(=N/Nc1cc(N2CCOCC2)nc(N2CCOCC2)n1)/c1ccccc1`, with 39.8 µM (active).
On the same count and under the same terms, then `CCCCOc1ccc(CN2C(=O)C(=O)c3cc(Br)cc(C)c32)cc1OC`, with 22.4 µM (active); and `Cc1ccc(-c2nn(-c3ccccc3)cc2/C=C2\SC(=S)N(CCCCCC(=O)O)C2=O)o1`, with 22.4 µM (active); and `O=C(NC(Nc1nc2ccc([N+](=O)[O-])cc2s1)(C(F)(F)F)C(F)(F)F)c1ccccc1`, with 3.55 µM (active).
On to `N#CC1=C(N)C(C#N)(C#N)[C@H](c2ccsc2)[C@H]2COCC=C12`, for which the Potency was 44.7 µM (active).
On the same count and under the same terms, then `Cc1nc(C)c(C(=O)N(c2ccc(C)c(C)c2)C(C(=O)NCc2ccco2)c2ccccc2)s1` (centres undefined), with 17.8 µM (active); and `COc1cc(/C=C2/SC(=S)N(Cc3ccccc3)C2=O)cc(OC)c1O`, with 39.8 µM (active).
Consider `COc1ccc(/C=N/Nc2cc(N3CCOCC3)nc(C)n2)c(OC)c1`, for which the Potency is 15.8 µM (active).
Take `CCOC(=O)c1ccc(N2C(=O)c3n[nH]c(-c4ccco4)c3C2c2ccc(O)cc2)cc1` (centres undefined): the Potency was 39.8 µM (active).
Consider `COC(=O)c1cccc(N(C(=O)c2ccco2)C(C(=O)NC2CCCC2)c2ccco2)c1` (centres undefined), for which the Potency was 22.4 µM (active).
On the same count and under the same terms, then `CCCc1[nH]nc2c1C(c1ccc(OC)c(Cn3nc(C)c(Br)c3C)c1)C(C#N)=C(N)O2` (centres undefined), with 31.6 µM (active).
For `Cn1c(COc2ccc(Cl)cc2)nc2ccccc2c1=O`, the “activity change, negative = inhibition” value is -16.1% (inactive).
On to `COc1ccc(C(CCN(Cc2ccc(OC)c(OC)c2)C(=O)CCl)c2ccccc2)cc1` (centres undefined), for which the Potency is 15.8 µM (active).
Same read-out and setting: then `CCCc1nc2c(c(=O)c3ccccc3n2C)c(=O)n1C1CCCCCC1`, with 8.91 µM (active).
Take `CCCOc1ccc(C2c3c(-c4ccccc4O)n[nH]c3C(=O)N2Cc2cccnc2)cc1` (centres undefined): the Potency was 14.1 µM (active).
Regarding `COc1ccc(Cl)cc1-n1c(=S)sc2c(=O)n(-c3ccc(F)cc3)c(SCC(=O)O)nc21`, the Potency was 7.94 µM (active).
Turning to `CCC(C)(C)NC(=O)C(c1cccn1C)N(Cc1ccc(C)cc1)C(=O)Cn1nnc2ccccc21` (centres undefined), the Potency was 25.1 µM (active).
